# Source: ChEMBL document CHEMBL1961873, “Compounds: GSK PKIS; Assays: Nanosyn kinase panel” (2012)
# Assays:
# [1] = system: Epidermal growth factor receptor (Homo sapiens), P00533 [L858R,T790M]; details: at 0.1 µM
# [2] = system: Epidermal growth factor receptor (Homo sapiens), P00533 [L858R,T790M]; details: at 1 µM
# [3] = target: Ephrin type-A receptor 2 (Homo sapiens) (UniProt P29317); details: at 0.1 µM
# [4] = target: Ephrin type-A receptor 2 (Homo sapiens) (UniProt P29317); details: at 1 µM
# [5] = target: Ephrin type-A receptor 3 (Homo sapiens) (UniProt P29320); details: at 0.1 µM
# [6] = target: Ephrin type-A receptor 3 (Homo sapiens) (UniProt P29320); details: at 1 µM
# [7] = target: Ephrin type-A receptor 4 (Homo sapiens) (UniProt P54764); details: at 0.1 µM
# [8] = target: Ephrin type-A receptor 4 (Homo sapiens) (UniProt P54764); details: at 1 µM
# [9] = target: Ephrin type-B receptor 2 (Homo sapiens) (UniProt P29323); details: at 0.1 µM
# [10] = target: Ephrin type-B receptor 2 (Homo sapiens) (UniProt P29323); details: at 1 µM
# [11] = target: Ephrin type-B receptor 3 (Homo sapiens) (UniProt P54753); details: at 0.1 µM
# Chain of Ephrin type-B receptor 3 (Homo sapiens) (P54753 whole entry): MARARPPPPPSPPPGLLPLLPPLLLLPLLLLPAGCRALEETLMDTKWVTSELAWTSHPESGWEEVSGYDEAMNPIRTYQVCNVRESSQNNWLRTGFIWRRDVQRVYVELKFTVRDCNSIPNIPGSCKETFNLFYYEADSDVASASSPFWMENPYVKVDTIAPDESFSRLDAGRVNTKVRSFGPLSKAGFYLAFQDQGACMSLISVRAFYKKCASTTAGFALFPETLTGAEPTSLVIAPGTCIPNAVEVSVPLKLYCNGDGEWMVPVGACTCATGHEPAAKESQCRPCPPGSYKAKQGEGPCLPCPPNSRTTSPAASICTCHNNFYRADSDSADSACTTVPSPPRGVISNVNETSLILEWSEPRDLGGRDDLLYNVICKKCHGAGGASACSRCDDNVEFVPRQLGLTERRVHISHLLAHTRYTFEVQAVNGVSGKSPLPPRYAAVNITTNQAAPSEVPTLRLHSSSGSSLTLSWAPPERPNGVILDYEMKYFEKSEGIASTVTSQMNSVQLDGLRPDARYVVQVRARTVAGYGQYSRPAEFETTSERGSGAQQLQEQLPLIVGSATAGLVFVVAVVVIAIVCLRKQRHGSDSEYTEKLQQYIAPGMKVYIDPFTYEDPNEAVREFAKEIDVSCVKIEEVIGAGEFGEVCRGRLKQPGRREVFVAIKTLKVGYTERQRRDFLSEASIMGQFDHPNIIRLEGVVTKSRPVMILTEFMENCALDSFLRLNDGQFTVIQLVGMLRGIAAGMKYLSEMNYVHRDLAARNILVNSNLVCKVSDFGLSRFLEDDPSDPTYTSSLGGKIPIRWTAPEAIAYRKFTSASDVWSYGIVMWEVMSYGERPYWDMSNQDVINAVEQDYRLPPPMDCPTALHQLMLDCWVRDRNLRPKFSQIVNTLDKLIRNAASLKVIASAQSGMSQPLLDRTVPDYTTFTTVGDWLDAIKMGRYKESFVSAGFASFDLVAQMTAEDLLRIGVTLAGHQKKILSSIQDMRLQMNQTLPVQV
# [12] = target: Ephrin type-B receptor 3 (Homo sapiens) (UniProt P54753); details: at 1 µM
# [13] = target: Ephrin type-B receptor 4 (Homo sapiens) (UniProt P54760); details: at 0.1 µM
# [14] = target: Ephrin type-B receptor 4 (Homo sapiens) (UniProt P54760); details: at 1 µM
# [15] = target: Receptor tyrosine-protein kinase erbB-2 (Homo sapiens) (UniProt P04626); details: at 0.1 µM
# [16] = target: Receptor tyrosine-protein kinase erbB-2 (Homo sapiens) (UniProt P04626); details: at 1 µM
# [17] = target: Receptor tyrosine-protein kinase erbB-4 (Homo sapiens) (UniProt Q15303); details: at 0.1 µM
# [18] = target: Receptor tyrosine-protein kinase erbB-4 (Homo sapiens) (UniProt Q15303); details: at 1 µM
# [19] = target: Tyrosine-protein kinase Fer (Homo sapiens) (UniProt P16591); details: at 0.1 µM
# [20] = target: Tyrosine-protein kinase Fer (Homo sapiens) (UniProt P16591); details: at 1 µM
# [21] = target: Tyrosine-protein kinase Fes/Fps (Homo sapiens) (UniProt P07332); details: at 0.1 µM
# [22] = target: Tyrosine-protein kinase Fes/Fps (Homo sapiens) (UniProt P07332); details: at 1 µM
# [23] = target: Fibroblast growth factor receptor 1 (Homo sapiens) (UniProt P11362); details: at 0.1 µM
# [24] = target: Fibroblast growth factor receptor 1 (Homo sapiens) (UniProt P11362); details: at 1 µM
# [25] = target: Fibroblast growth factor receptor 2 (Homo sapiens) (UniProt P21802); details: at 0.1 µM
# [26] = target: Fibroblast growth factor receptor 2 (Homo sapiens) (UniProt P21802); details: at 1 µM
# [27] = target: Fibroblast growth factor receptor 3 (Homo sapiens) (UniProt P22607); details: at 0.1 µM
# [28] = target: Fibroblast growth factor receptor 3 (Homo sapiens) (UniProt P22607); details: at 1 µM
# [29] = target: Fibroblast growth factor receptor 4 (Homo sapiens) (UniProt P22455); details: at 0.1 µM
# [30] = target: Fibroblast growth factor receptor 4 (Homo sapiens) (UniProt P22455); details: at 1 µM
# [31] = target: Tyrosine-protein kinase Fgr (Homo sapiens) (UniProt P09769); details: at 0.1 µM
# Chain of Tyrosine-protein kinase Fgr (Homo sapiens) (P09769 2-529 limits assumed): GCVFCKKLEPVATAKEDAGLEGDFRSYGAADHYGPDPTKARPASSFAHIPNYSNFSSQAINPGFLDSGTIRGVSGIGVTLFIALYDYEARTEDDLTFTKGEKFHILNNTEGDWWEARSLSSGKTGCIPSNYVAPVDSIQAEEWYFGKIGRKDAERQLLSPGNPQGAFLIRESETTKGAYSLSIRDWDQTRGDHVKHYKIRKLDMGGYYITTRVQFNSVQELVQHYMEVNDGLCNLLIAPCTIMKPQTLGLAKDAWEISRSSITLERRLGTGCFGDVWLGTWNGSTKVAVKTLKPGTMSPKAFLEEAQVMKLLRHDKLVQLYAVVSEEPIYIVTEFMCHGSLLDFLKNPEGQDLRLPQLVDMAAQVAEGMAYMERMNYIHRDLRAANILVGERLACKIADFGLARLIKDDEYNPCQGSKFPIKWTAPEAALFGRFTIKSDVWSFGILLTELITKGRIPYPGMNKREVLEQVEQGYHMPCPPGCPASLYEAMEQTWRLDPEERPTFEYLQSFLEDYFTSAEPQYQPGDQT
# [32] = target: Tyrosine-protein kinase Fgr (Homo sapiens) (UniProt P09769); details: at 1 µM
# [33] = target: Vascular endothelial growth factor receptor 1 (Homo sapiens) (UniProt P17948); details: at 0.1 µM
# [34] = target: Vascular endothelial growth factor receptor 1 (Homo sapiens) (UniProt P17948); details: at 1 µM
# [35] = target: Receptor-type tyrosine-protein kinase FLT3 (Homo sapiens) (UniProt P36888); details: at 0.1 µM
# [36] = target: Receptor-type tyrosine-protein kinase FLT3 (Homo sapiens) (UniProt P36888); details: at 1 µM
# [37] = system: Receptor-type tyrosine-protein kinase FLT3 (Homo sapiens), P36888 [D835Y]; details: at 0.1 µM
# [38] = target: Non-receptor tyrosine-protein kinase TYK2 (Homo sapiens) (UniProt P29597); details: at 1 µM;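 further: values are mean percent inhibition of TYK2 kinase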
# [39] = target: Tyrosine-protein kinase receptor TYRO3 (Homo sapiens) (UniProt Q06418); details: at 0.1 µM
# [40] = target: Tyrosine-protein kinase receptor TYRO3 (Homo sapiens) (UniProt Q06418); details: at 1 µM
# [41] = target: Tyrosine-protein kinase Yes (Homo sapiens) (UniProt P07947); details: at 0.1 µM
# Chain of Tyrosine-protein kinase Yes (Homo sapiens) (P07947 2-543 limits assumed): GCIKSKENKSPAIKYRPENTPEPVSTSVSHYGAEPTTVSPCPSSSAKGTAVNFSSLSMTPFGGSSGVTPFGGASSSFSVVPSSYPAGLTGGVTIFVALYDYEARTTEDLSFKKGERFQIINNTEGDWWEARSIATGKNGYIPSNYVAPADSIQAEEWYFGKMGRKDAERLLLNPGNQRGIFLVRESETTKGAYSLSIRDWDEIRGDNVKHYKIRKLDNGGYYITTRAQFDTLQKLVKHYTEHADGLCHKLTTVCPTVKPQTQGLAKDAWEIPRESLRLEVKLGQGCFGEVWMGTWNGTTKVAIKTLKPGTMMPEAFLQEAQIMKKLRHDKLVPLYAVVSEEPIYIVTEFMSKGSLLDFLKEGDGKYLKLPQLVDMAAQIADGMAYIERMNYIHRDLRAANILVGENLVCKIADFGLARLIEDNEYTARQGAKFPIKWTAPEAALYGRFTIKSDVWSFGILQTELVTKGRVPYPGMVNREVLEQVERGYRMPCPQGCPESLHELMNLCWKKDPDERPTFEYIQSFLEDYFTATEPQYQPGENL
# [42] = target: Tyrosine-protein kinase Yes (Homo sapiens) (UniProt P07947); details: at 1 µM
# [43] = target: Tyrosine-protein kinase ZAP-70 (Homo sapiens) (UniProt P43403); details: at 0.1 µM
# [44] = target: Tyrosine-protein kinase ZAP-70 (Homo sapiens) (UniProt P43403); details: at 1 µM
# [45] = target: Serine/threonine-protein kinase B-raf (Homo sapiens) (UniProt P15056); details: at 0.1 µM
# [46] = target: Serine/threonine-protein kinase B-raf (Homo sapiens) (UniProt P15056); details: at 1 µM
# [47] = system: Serine/threonine-protein kinase B-raf (Homo sapiens), P15056 [V600E]; details: at 0.1 µM
# [48] = system: Serine/threonine-protein kinase B-raf (Homo sapiens), P15056 [V600E]; details: at 1 µM
# [49] = target: RAF proto-oncogene serine/threonine-protein kinase (Homo sapiens) (UniProt P04049); details: at 0.1 µM
# [50] = target: RAF proto-oncogene serine/threonine-protein kinase (Homo sapiens) (UniProt P04049); details: at 1 µM
# [51] = target: Interleukin-1 receptor-associated kinase 4 (Homo sapiens) (UniProt Q9NWZ3); details: at 0.1 µM
# Chain of Interleukin-1 receptor-associated kinase 4 (Homo sapiens) (Q9NWZ3 whole entry): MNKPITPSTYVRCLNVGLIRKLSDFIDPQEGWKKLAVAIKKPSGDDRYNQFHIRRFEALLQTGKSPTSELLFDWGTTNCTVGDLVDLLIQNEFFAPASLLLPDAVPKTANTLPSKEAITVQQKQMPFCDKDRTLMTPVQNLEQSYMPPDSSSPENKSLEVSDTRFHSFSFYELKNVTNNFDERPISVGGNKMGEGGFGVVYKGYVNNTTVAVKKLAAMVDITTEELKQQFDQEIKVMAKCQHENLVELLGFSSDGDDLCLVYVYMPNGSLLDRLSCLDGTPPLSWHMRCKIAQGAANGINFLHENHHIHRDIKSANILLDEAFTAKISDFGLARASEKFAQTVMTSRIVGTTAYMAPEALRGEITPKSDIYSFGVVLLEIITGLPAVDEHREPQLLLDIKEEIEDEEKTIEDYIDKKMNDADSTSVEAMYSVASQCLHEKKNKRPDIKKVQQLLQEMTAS
# [52] = target: Interleukin-1 receptor-associated kinase 4 (Homo sapiens) (UniProt Q9NWZ3); details: at 1 µM
# [53] = target: Leucine-rich repeat serine/threonine-protein kinase 2 (Homo sapiens) (UniProt Q5S007); details: at 0.1 µM
# Chain of Leucine-rich repeat serine/threonine-protein kinase 2 (Homo sapiens) (Q5S007 whole entry): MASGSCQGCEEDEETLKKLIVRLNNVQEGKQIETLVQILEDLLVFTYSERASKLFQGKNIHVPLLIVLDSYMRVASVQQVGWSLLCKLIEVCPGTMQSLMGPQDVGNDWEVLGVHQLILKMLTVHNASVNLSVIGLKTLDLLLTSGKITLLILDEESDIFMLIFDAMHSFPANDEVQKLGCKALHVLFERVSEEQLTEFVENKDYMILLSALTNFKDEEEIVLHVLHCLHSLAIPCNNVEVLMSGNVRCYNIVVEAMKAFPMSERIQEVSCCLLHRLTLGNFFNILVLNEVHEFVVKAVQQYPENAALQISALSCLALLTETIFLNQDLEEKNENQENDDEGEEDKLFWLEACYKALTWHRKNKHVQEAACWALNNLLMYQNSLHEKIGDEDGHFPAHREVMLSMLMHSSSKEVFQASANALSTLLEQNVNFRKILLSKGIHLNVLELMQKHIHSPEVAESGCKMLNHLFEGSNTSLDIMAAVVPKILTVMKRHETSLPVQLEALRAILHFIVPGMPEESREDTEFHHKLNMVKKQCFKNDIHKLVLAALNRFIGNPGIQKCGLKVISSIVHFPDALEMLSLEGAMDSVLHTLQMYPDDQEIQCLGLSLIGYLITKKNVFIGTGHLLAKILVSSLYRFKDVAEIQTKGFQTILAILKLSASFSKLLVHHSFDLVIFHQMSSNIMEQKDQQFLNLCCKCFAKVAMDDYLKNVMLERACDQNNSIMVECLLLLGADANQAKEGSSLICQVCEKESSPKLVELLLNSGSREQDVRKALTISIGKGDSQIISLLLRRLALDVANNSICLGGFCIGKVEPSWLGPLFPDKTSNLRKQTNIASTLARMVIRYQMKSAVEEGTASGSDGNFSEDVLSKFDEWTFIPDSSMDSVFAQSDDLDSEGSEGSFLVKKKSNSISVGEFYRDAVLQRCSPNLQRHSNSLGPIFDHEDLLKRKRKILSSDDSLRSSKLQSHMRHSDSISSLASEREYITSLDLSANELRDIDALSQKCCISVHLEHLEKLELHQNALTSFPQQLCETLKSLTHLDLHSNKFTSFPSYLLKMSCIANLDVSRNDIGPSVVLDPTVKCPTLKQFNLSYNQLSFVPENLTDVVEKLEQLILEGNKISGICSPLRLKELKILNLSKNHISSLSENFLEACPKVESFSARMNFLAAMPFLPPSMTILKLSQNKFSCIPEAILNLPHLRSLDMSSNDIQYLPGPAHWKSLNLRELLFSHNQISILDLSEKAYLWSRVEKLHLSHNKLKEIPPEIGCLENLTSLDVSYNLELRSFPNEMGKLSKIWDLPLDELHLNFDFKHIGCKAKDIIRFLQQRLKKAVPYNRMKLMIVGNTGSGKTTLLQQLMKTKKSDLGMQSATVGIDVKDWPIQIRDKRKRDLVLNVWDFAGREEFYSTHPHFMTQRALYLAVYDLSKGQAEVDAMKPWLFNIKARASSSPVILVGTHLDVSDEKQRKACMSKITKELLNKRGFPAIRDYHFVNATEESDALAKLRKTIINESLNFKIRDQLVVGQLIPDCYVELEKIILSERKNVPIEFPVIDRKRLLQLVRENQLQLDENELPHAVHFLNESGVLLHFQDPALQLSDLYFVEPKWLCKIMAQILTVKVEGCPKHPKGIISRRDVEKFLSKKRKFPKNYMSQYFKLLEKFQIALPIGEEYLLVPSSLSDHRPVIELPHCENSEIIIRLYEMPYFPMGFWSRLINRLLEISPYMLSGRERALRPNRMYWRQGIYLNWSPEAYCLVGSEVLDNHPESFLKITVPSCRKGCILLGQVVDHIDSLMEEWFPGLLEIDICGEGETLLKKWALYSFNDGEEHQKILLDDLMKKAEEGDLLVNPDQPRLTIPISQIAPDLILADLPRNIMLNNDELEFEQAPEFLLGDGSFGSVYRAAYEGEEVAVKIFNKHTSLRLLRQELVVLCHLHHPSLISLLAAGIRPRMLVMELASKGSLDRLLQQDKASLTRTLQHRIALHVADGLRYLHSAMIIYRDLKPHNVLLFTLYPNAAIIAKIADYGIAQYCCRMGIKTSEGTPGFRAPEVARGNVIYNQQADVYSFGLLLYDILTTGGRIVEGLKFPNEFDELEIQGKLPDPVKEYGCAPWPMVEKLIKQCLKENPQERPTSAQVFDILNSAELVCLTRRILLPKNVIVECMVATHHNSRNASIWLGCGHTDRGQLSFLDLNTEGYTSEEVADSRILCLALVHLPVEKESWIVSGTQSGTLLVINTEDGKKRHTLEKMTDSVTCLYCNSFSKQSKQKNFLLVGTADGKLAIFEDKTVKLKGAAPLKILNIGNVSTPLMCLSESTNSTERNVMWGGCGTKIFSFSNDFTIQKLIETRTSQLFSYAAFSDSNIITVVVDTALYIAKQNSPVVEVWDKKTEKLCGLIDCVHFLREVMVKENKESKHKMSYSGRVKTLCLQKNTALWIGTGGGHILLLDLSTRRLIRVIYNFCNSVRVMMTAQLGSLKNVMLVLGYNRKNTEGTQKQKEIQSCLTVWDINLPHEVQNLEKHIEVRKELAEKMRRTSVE
# [54] = target: Leucine-rich repeat serine/threonine-protein kinase 2 (Homo sapiens) (UniProt Q5S007); details: at 1 µM
# [55] = system: Leucine-rich repeat serine/threonine-protein kinase 2 (Homo sapiens), Q5S007 [G2019S]; details: at 0.1 µM
# Chain of Leucine-rich repeat serine/threonine-protein kinase 2 (Homo sapiens), Q5S007 [G2019S] (Q5S007 whole entry G2019S): as the sequence (Q5S007 whole entry) above, with G2019S counted along it
# [56] = system: Leucine-rich repeat serine/threonine-protein kinase 2 (Homo sapiens), Q5S007 [G2019S]; details: at 1 µM
smiles,measurement,setting,value
CNC(=O)Oc1cc(C)c(/C=C/c2cncc(C(=O)NC)c2)c(C)c1,inhibition,[1],-1.98%
same,inhibition,[2],-0.11%
same,inhibition,[3],12%
same,inhibition,[4],49.6%
same,inhibition,[5],7.72%
same,inhibition,[6],17.6%
same,inhibition,[7],17.7%
same,inhibition,[8],61.4%
same,inhibition,[9],12.4%
same,inhibition,[10],52.8%
same,inhibition,[11],5.12%
same,inhibition,[12],6.12%
same,inhibition,[13],9.51%
same,inhibition,[14],49.7%
same,inhibition,[15],0.63%
same,inhibition,[16],-1.51%
same,inhibition,[17],7.57%
same,inhibition,[18],13.2%
same,inhibition,[19],0.78%
same,inhibition,[20],3.53%
same,inhibition,[21],5.18%
same,inhibition,[22],7.85%
same,inhibition,[23],3.22%
same,inhibition,[24],0.63%
same,inhibition,[25],0.21%
same,inhibition,[26],10.2%
same,inhibition,[27],2.97%
same,inhibition,[28],2.24%
same,inhibition,[29],-0.84%
same,inhibition,[30],0.6%
same,inhibition,[31],3.83%
same,inhibition,[32],24.6%
same,inhibition,[33],0.98%
same,inhibition,[34],4.03%
same,inhibition,[35],1.57%
same,inhibition,[36],1.37%
same,inhibition,[37],0.68%
same,inhibition,[38],-0.46%
same,inhibition,[39],1.9%
same,inhibition,[40],5.43%
same,inhibition,[41],4.32%
same,inhibition,[42],23.4%
same,inhibition,[43],2%
same,inhibition,[44],-0.7%
same,inhibition,[45],4.75%
same,inhibition,[46],9.98%
same,inhibition,[47],4.23%
same,inhibition,[48],8.52%
same,inhibition,[49],-2.42%
same,inhibition,[50],1.27%
same,inhibition,[51],-1.38%
same,inhibition,[52],1.67%
same,inhibition,[53],7.04%
same,inhibition,[54],10.5%
same,inhibition,[55],5.2%
same,inhibition,[56],18.7%
